“And” between values parts separate entries of the source, which are not always exact repeats. Equal entries are not always repeated. Among all 5,500 compounds or so, about 2,000 (36%) were called active. Roughly 18% stayed inconclusive and do not appear here. No stated cut-off is given here; in the data, active means normalized growth mostly below about 0.91 (no sharp cut-off); inconclusive means no clear call, values can overlap the other calls; inactive means mostly above about 0.92. The list shows a part of the results.
Assay: chemical genetic growth profiling, strain panel (AID 1159580);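 further: tested at 20 µM; growth read once vehicle control cultures reached saturation at 30 °C; 1 = growth at the plate median or of vehicle wells; lower values mean less growth of the strain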
Details: S. cerevisiae deletion strains, growth OD

Measured: normalized growth

C[C@H](N)[C@H](O)c1cccc(O)c1
inactive: locus YAL021C, strain ccr4, hits give low values 1 | locus YAL026C, strain drs2, hits give low values 1.01 | locus YAL030W, strain snc1, hits give low values 1 | locus YBL061C, strain skt5, hits give low values 1.01 | locus YBR009C, strain hhf1, hits give low values 1.02 | locus YBR021W, strain FUR4, hits give low values 1.04 | locus YBR023C, strain chs3, hits give low values 1.02 | locus YBR171W, strain sec66, hits give low values 1.02 | locus YBR229C, strain ROT2, hits give low values 0.992 | locus YBR231C, strain swc5, hits give low values 1 | locus YBR279W, strain paf1, hits give low values 1.01 | locus YCL011C, strain gbp2, hits give low values 1 | locus YCL016C, strain dcc1, hits give low values 1.02 | locus YCL029C, strain bik1, hits give low values 0.985 | locus YCL061C, strain MRC1, hits give low values 1.01 | locus YCL069W, strain vba3, hits give low values 0.994 | locus YCR088W, strain abp1, hits give low values 1 | locus YDL005C, strain med2, hits give low values 1.01 | locus YDL035C, strain GPR1, hits give low values 0.983 | locus YDL040C, strain nat1, hits give low values 1 | locus YDL074C, strain BRE1, hits give low values 1.04 | locus YDL101C, strain DUN1, hits give low values 0.997 | locus YDL185W, strain tfp1, hits give low values 0.957 | locus YDL192W, strain arf1, hits give low values 0.99 | locus YDR001C, strain nth1, hits give low values 0.999 | locus YDR069C, strain doa4, hits give low values 1.01 | locus YDR101C, strain arx1, hits give low values 1 | locus YDR137W, strain rgp1, hits give low values 1.03 | locus YDR150W, strain NUM1, hits give low values 0.981 | locus YDR159W, strain sac3, hits give low values 1.03 | locus YDR162C, strain NBP2, hits give low values 0.986 | locus YDR195W, strain ref2 1 | locus YDR297W, strain sur2, hits give low values 1 | locus YDR318W, strain mcm21, hits give low values 0.997 | locus YDR334W, strain swr1, hits give low values 0.999 | locus YDR335W, strain msn5, hits give low values 0.994 | locus YDR388W, hits give low values 0.987 | locus YDR392W, strain spt3, hits give low values 1.02 | locus YDR502C, strain sam2, hits give low values 1 | locus YEL003W, strain gim4, hits give low values 1.01 | locus YEL037C, strain rad23, hits give low values 1 | locus YEL061C, strain CIN8 (second series), hits give low values 0.992 | locus YEL061C, strain CIN8, hits give low values 0.988 | locus YER015W, strain faa2, hits give low values 1.01 | locus YER016W, strain bim1, hits give low values 1.01 | locus YER110C, hits give low values 0.973 | locus YER111C, strain swi4, hits give low values 1 | locus YER155C, strain BEM2 (second series), hits give low values 0.995 | locus YER155C, strain BEM2, hits give low values 1.01 | locus YER167W, strain BCK2, hits give low values 0.989 | locus YFR010W, strain ubp6, hits give low values 1.01 | locus YGL078C, strain dbp3, hits give low values 0.995 | locus YGL086W, strain mad1, hits give low values 1.01 | locus YGL167C, strain pmr1, hits give low values 1.02 | locus YGL173C, strain kem1, hits give low values 1.01 | locus YGL227W, strain vid30, hits give low values 1 | locus YGL240W, strain doc1, hits give low values 1.01 | locus YGL248W, strain PDE1, hits give low values 1.02 | locus YGL253W, strain hxk2, hits give low values 1.01 | locus YGR078C, strain PAC10, hits give low values 1.01 | locus YGR135W, strain pre9, hits give low values 0.942 | locus YGR252W, strain gcn5, hits give low values 1.04 | locus YHR013C, strain ard1, hits give low values 1.02 | locus YHR027C, strain rpn1, hits give low values 1.02 | locus YHR030C, strain SLT2, hits give low values 0.979 and 1.02 | locus YHR079C, strain IRE1 (second series), hits give low values 0.999 | locus YHR079C, strain IRE1, hits give low values 1.02 | locus YHR094C, strain hxt1, hits give low values 0.979 | locus YHR129C, strain ARP1, hits give low values 0.997 | locus YHR142W, strain chs7, hits give low values 1 | locus YHR200W, strain rpn10, hits give low values 0.987 | locus YIL066C, strain RNR3, hits give low values 1 | locus YIL073C, strain SPO22, hits give low values 0.828 | locus YIL125W, strain kgd1, hits give low values 0.988 | locus YIR030C, strain dcg1, hits give low values 0.982 | locus YJL092W, strain hpr5, hits give low values 1.01 | locus YJL095W, strain BCK1 (second series), hits give low values 1.01 | locus YJL095W, strain BCK1, hits give low values 1.01 and 1.04 | locus YJL115W, strain asf1, hits give low values 1.01 | locus YJL129C, strain trk1, hits give low values 0.995 | locus YJL134W, strain LCB3, hits give low values 0.985 | locus YJL154C, strain vps35, hits give low values 0.997 | locus YJL164C, strain tpk1, hits give low values 1.01 | locus YJL166W, strain qcr8, hits give low values 1 | locus YJL168C, strain set2, hits give low values 0.999 | locus YJL187C, strain SWE1 (second series), hits give low values 0.996 | locus YJL187C, strain SWE1, hits give low values 1.01 | locus YJR043C, strain POL32, hits give low values 1.04 | locus YJR066W, strain TOR1, hits give low values 0.991 | locus YKL009W, strain mrt4, hits give low values 0.987 | locus YKL068W, hits give low values 0.977 | locus YKL085W, strain MDH1 (second series), hits give low values 0.984 | locus YKL085W, strain MDH1, hits give low values 0.984 | locus YKL160W, strain elf1, hits give low values 1 | locus YKR001C, strain vps1, hits give low values 0.998 | locus YKR026C, strain gcn3, hits give low values 1.01 | locus YKR091W, strain srl3, hits give low values 0.998 | locus YLL001W, strain dnm1, hits give low values 1.01 | locus YLL026W, hits give low values 1 | locus YLL041C, strain sdh2, hits give low values 1.01 | locus YLR027C, strain aat2, hits give low values 1.01 | locus YLR039C, strain RIC1, hits give low values 0.968 | locus YLR058C, strain SHM2, hits give low values 0.983 | locus YLR102C, strain apc9, hits give low values 0.993 | locus YLR113W, strain HOG1, hits give low values 1.07 | locus YLR221C, strain rsa3, hits give low values 1.01 | locus YLR258W, strain gsy2, hits give low values 1 | locus YLR262C, strain YPT6 (second series), hits give low values 1.03 | locus YLR262C, strain YPT6, hits give low values 0.963 | locus YLR268W, strain sec22, hits give low values 1.01 | locus YLR320W, strain mms22, hits give low values 1.02 | locus YLR330W, strain CHS5, hits give low values 0.985 | locus YLR342W, strain FKS1 (second series), hits give low values 0.98 | locus YLR342W, strain FKS1, hits give low values 1.01 | locus YLR357W, strain rsc2, hits give low values 0.993 | locus YLR370C, strain arc18, hits give low values 1.01 | locus YLR371W, strain rom2, hits give low values 1 | locus YLR384C, strain iki3, hits give low values 1.01 | locus YLR418C, strain cdc73, hits give low values 0.983 | locus YML016C, strain PPZ1, hits give low values 0.995 | locus YML032C, strain rad52, hits give low values 1.01 | locus YML120C, strain ndi1, hits give low values 1.01 | locus YML124C, strain tub3, hits give low values 0.991 | locus YMR058W, strain fet3, hits give low values 1 | locus YMR078C, strain ctf18, hits give low values 0.985 | locus YMR125W, strain sto1, hits give low values 1 | locus YMR129W, hits give low values 1 | locus YMR205C, strain PFK2, hits give low values 1.03 | locus YMR223W, strain ubp8, hits give low values 0.971 | locus YMR231W, strain pep5, hits give low values 1.02 | locus YMR263W, strain SAP30, hits give low values 0.995 | locus YMR307W, strain GAS1, hits give low values 1 | locus YNL067W, strain RPL9B, hits give low values 1.02 | locus YNL071W, strain lat1, hits give low values 0.997 | locus YNL153C, strain GIM3, hits give low values 1.04 | locus YNL183C, strain NPR1, hits give low values 0.989 | locus YNL209W, strain ssb2, hits give low values 1.01 | locus YNL233W, strain BNI4, hits give low values 1.05 | locus YNL248C, strain rpa49, hits give low values 1.01 | locus YNL250W, strain rad50, hits give low values 0.993 | locus YNL271C, strain bni1, hits give low values 0.997 | locus YNL298W, strain CLA4, hits give low values 0.993 | locus YNL307C, strain MCK1, hits give low values 1 | locus YNL322C, strain KRE1 (second series), hits give low values 1.01 | locus YNR049C, strain mso1, hits give low values 1.01 | locus YNR052C, strain pop2, hits give low values 0.993 | locus YOL012C, strain htz1 1.01 | locus YOL147C, strain pex11, hits give low values 0.978 | locus YOR001W, strain rrp6, hits give low values 1.01 | locus YOR061W, strain CKA2, hits give low values 0.996 | locus YOR069W, strain VPS5, hits give low values 0.985 | locus YOR070C, strain gyp1, hits give low values 1.01 | locus YOR080W, strain dia2, hits give low values 1.02 | locus YOR083W, strain WHI5, hits give low values 1.01 | locus YOR106W, strain vam3, hits give low values 1.02 | locus YOR136W, strain idh2, hits give low values 1.01 | locus YOR144C, strain elg1, hits give low values 0.996 | locus YOR184W, strain ser1, hits give low values 0.989 | locus YOR231W, strain MKK1, hits give low values 1.06 | locus YOR265W, strain rbl2, hits give low values 1.01 | locus YOR270C, strain vph1, hits give low values 1.01 | locus YOR290C, strain snf2, hits give low values 1.03 | locus YOR316C, strain cot1, hits give low values 0.99 | locus YPL051W, strain arl3, hits give low values 1.01 | locus YPL055C, strain LGE1, hits give low values 1.06 | locus YPL078C, strain atp4, hits give low values 1.01 | locus YPL106C, strain sse1, hits give low values 1.03 | locus YPL240C, strain hsp82, hits give low values 1.01 | locus YPL256C, strain CLN2, hits give low values 1.04 | locus YPR119W, strain clb2, hits give low values 0.995 | locus YPR141C, strain kar3, hits give low values 0.978 | locus YPR163C, strain tif3, hits give low values 0.987 | locus YPR167C, strain met16, hits give low values 1 | strain wtn01, hits give low values 0.998
